Most compounds without a hit are left out; they make up all but 9% or so of the library.
BAZ2B block – blocks human BAZ2B. Q9UIF8. AlphaScreen BAZ2B-H3K14Ac peptide displacement. Potency, µM (titrated, usually from 114 µM), actives largely listed as inhibitors. 360,000 compounds, 4.4% hits; note: nearly all actives have a fitted effect of over 60% in size
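Inhibition is scored as reduced AlphaScreen emission. The BAZ2B/b-H3(5-23)K14Ac complex (50 nM each) in PBS pH 7.4, 0.01% Tween-20 meets compound (up to 110 uM) for 30 min at RT before bead addition.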
HP1b chromo inh – inhibitors of HP1-beta chromodomain binding to methylated histone tails | P83916 | AlphaScreen HP1-beta / biotin-H3K9me3 peptide binding | Potency, µM (titrated, usually from 114 µM), usual class: inhibitors | 390,000 compounds, 0.56% hits; note: nearly all actives have a fitted effect of over 70% in size
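Compound inhibition of the preformed complex between 50 nM HP1-beta and 50 nM biotinylated H3K9me3 peptide was read by AlphaScreen. Buffer was PBS pH 7.4 with 0.01% Tween-20. Incubations ran 30 min at room temperature, with 10 ug/mL donor/acceptor beads.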
PLK1 PBD inh – blocks phosphopeptide binding to human PLK1 polo-box domain; P53350; Plk1 PBD binding of FITC phosphopeptide, fluorescence polarization; Potency, µM, hits mostly inhibitors; 360,000 compounds, 2.8% hits; AID 720504; note: series mostly up to about 57 µM; nearly all actives have a fitted effect of over 65% in size
12-LOX inh – ALOX12 (human) lipoxygenase inhibition | purified 12hLO, xylenol orange hydroperoxide absorbance | P18054 | Potency, µM (doses to about 108 µM), usual class: inhibitors | AID 1671190 | 580,000 compounds, 1.1% hits
Target sequence (P18054 whole entry, looked up): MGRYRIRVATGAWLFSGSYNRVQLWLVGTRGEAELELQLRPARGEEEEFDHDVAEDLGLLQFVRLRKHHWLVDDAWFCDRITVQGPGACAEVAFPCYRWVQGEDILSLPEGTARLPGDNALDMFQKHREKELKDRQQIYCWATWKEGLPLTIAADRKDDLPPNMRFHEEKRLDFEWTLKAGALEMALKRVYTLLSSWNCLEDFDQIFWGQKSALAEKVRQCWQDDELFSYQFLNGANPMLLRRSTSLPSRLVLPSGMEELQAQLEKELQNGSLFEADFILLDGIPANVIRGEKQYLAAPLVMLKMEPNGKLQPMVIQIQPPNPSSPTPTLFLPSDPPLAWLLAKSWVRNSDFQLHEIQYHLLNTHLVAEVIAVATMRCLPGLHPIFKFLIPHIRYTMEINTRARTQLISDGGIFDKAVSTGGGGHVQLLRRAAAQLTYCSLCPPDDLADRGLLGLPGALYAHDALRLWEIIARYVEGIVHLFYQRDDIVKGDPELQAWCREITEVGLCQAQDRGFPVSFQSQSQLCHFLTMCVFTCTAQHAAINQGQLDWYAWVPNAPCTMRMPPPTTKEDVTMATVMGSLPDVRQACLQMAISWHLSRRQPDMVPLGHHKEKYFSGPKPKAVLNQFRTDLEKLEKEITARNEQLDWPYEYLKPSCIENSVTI
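Hydroperoxide product was detected by ferrous iron/xylenol orange as the 573 to 405 nm absorbance ratio. Arachidonic acid at 40 uM (final) was turned over for 30 min at room temperature by 150 nM human 12hLO, pH 7.0 Hepes buffer, after 15 min compound preincubation.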
JMJD2A Tudor – inhibitors of human JMJD2A Tudor domain | Potency, µM (highest dose often 114 µM), most hits filed as inhibitors | 390,000 compounds, 4.4% hits | AlphaScreen JMJD2A-Tudor / H3K4me3 peptide binding; note: nearly all actives have a fitted effect of over 50% in size
G9a block – inhibitors of human histone lysine methyltransferase G9a | 350,000 compounds, 8.8% hits | G9a H3K9 monomethylation, AlphaScreen, 2 h | Potency, µM (series often up to 102 µM), most hits filed as inhibitors; note: nearly all actives have a fitted effect of over 75% in size
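Using a bead-based AlphaScreen, monomethylated H3K9 product from 2 h room-temperature reactions (G9a 20 nM, peptide 500 nM, SAM 20 uM) was detected with 0.5 ug/mL rabbit anti-H3K9me1 antibody.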
Each line names hits and unclear results; the compound was inactive in the other large screens. Calls come from the whole dose curve; as a rule, active = well fitted curve in the direction sought with a large enough effect; inconclusive = small, poorly fitted or top-dose-only effect, or another doubt; inactive = no such curve, though single readings can be large; an effect the other way counts as inactive or inconclusive.

Cc1ccc(-c2nnn(CC(=O)N(Cc3cccs3)C(C(=O)NC(C)(C)C)c3ccc(C)o3)n2)o1 (configuration not stated)	G9a block inconclusive
CC1(C)Cc2c(cnn2-c2ccc(F)cc2)C(NC(=O)CCN2CCCC2=O)C1 (configuration not stated)	PLK1 PBD inh 3.4µM, JMJD2A Tudor inconclusive
CC(=O)NCC(=O)OCC(=O)c1ccccc1	none
CCc1cc(C(=O)Nc2cc(S(=O)(=O)N(C)C)ccc2C)sc1C	none (no result: BAZ2B block)
O=C(/C=C/c1ccc(Br)o1)Nc1nccs1	HP1b chromo inh inconclusive, PLK1 PBD inh 21µM, JMJD2A Tudor 32µM, G9a block 45µM
O=C(c1cc(Cl)ccc1F)N1CCCC(Nc2ccc3c(c2)OCCO3)C1 (configuration not stated)	BAZ2B block inconclusive, JMJD2A Tudor inconclusive, G9a block 79µM
O=c1cc(-c2ccc(O)cc2)oc2cc(O)c(C3OC(CO)C(O)C(O)C3O)c(O)c12 (configuration not stated)	BAZ2B block inconclusive, 12-LOX inh inconclusive, JMJD2A Tudor inconclusive, G9a block inconclusive
CCOC(=O)C1(Cc2ccccc2C(F)(F)F)CCN(Cc2ccccn2)CC1	12-LOX inh 16µM (no result: BAZ2B block, HP1b chromo inh, PLK1 PBD inh, JMJD2A Tudor, G9a block)
CCN1CCN(c2oc(-c3ccccc3)nc2S(=O)(=O)c2ccc(C)cc2)CC1	BAZ2B block 50.1µM, JMJD2A Tudor inconclusive, G9a block 39.8µM
Cc1ccc(Cl)cc1NS(=O)(=O)c1ccc(-n2cccn2)cc1	none
CCOC(=O)C1=C(CSc2nc3c(cc2C#N)CN(C)CC3)OC(N)=C(C#N)C1c1ccccc1 (configuration not stated)	BAZ2B block inconclusive, G9a block 50µM
Cc1ccc(-n2nnnc2CS(=O)(=O)c2ccccc2)c(C)c1	none
C/C=C/c1ccc(OCCOc2cc(C=O)ccc2OC)c(OC)c1	12-LOX inh inconclusive
Cc1cc(C(=O)C(C)OC(=O)c2cnccn2)c(C)n1-c1ccccc1 (configuration not stated)	BAZ2B block 25.1µM, JMJD2A Tudor inconclusive, G9a block 56.2µM
Cc1ccc(-c2nc(S(=O)(=O)c3ccc(C)cc3)c(N3CCCCC3)o2)cc1	BAZ2B block inconclusive, 12-LOX inh inconclusive, G9a block 15.8µM (no result: PLK1 PBD inh)
CCCCOc1ccc(-c2nc(SCC(N)=O)n[nH]2)cc1	none
Cc1nc(SCC(=O)NCc2ccco2)c2c(C)c(C)sc2n1	none
NS(=O)(=O)c1ccc(NC(=O)CSc2nnc(NC3CC3)s2)cc1	BAZ2B block inconclusive, HP1b chromo inh inconclusive, 12-LOX inh inconclusive, JMJD2A Tudor inconclusive, G9a block 44.7µM
COc1ccccc1NC(=S)N1CCN(Cc2ccc3c(c2)OCO3)CC1	none
CNC(=O)CSc1nnc(NC(=O)C2CC(=O)N(c3ccccc3OC)C2)s1 (configuration not stated)	PLK1 PBD inh inconclusive, G9a block 10µM
COc1ccc(-c2ccc3nnc(SCC(N)=O)n3n2)cc1	G9a block inconclusive
O=C(CSc1nc2ccccc2s1)NNC(=S)Nc1ccc(Cl)cc1	G9a block 40µM
COc1cc(/C=C2\CCCc3c2nc2ccccc2c3C(=O)O)cc([N+](=O)[O-])c1O	BAZ2B block 56µM, HP1b chromo inh inconclusive, 12-LOX inh inconclusive, JMJD2A Tudor inconclusive, G9a block 40µM
CCOC(=O)c1ccc(-n2c(CN3CCC(O)CC3)nc3ccc([N+](=O)[O-])cc3c2=O)cc1	BAZ2B block inconclusive, PLK1 PBD inh inconclusive, G9a block 13µM
CC1S/C(=N/N=C2CCCCC2)NC1=O (configuration not stated)	BAZ2B block 50µM, JMJD2A Tudor inconclusive
CCOc1ccc(Nc2ccc([N+](=O)[O-])c3nonc23)cc1	BAZ2B block 14µM, HP1b chromo inh 13µM, JMJD2A Tudor 35µM, G9a block 25µM
Cc1cccc(NC(=S)NNC(=O)Cc2ccccc2)c1	G9a block 16µM
CCOC(=O)c1c(CN(CC)CC)n(C)c2cc(Br)c(O)cc12	G9a block inconclusive
Cc1cnc(C(=O)Nc2nnc(C(C)C)s2)cn1	BAZ2B block 50µM, JMJD2A Tudor 0.28µM, G9a block 1µM
CC1=C([N+](=O)[O-])C(c2ccccc2)C2=C(N1)c1ccccc1C2=O (configuration not stated)	BAZ2B block 35µM, HP1b chromo inh inconclusive, 12-LOX inh inconclusive, JMJD2A Tudor 25µM, G9a block 10µM
CCC(C)C(=O)Nc1nc2ccc(S(C)(=O)=O)cc2s1 (configuration not stated)	PLK1 PBD inh inconclusive, G9a block 32µM
Cc1ccc(S(=O)(=O)N/N=C/c2ccc(O)c(O)c2)cc1[N+](=O)[O-]	12-LOX inh 50µM, JMJD2A Tudor inconclusive, G9a block 35µM
CCCc1ccc(C(=O)NNc2cccc(C)c2)cc1	BAZ2B block inconclusive, 12-LOX inh inconclusive (no result: G9a block)
O=C1CCc2cccc(O)c2N1	JMJD2A Tudor 79.4µM (no result: BAZ2B block, G9a block)
COc1ccc(F)c(CN2CCC(N3CCC(C(=O)N4CCOCC4)CC3)CC2)c1	none
O=C(/C=C/c1ccc2c(c1)OCO2)Nc1c(C(=O)O)[nH]c2ccccc12	BAZ2B block inconclusive, 12-LOX inh inconclusive, JMJD2A Tudor inconclusive, G9a block 11µM
O=C(Nc1ccc(S(=O)(=O)Nc2ncccn2)cc1)c1ccc(N2CCCC2=O)cc1	none
O=C(NNC(=S)Nc1ccc(Br)cc1)c1ccccc1Br	G9a block 7.9µM
CCOC(=O)N1CCN(CC(O)c2ccc3c(c2)CCN3)CC1 (configuration not stated)	none
COCCn1c(N)c(C(=S)NC(=O)c2cccs2)c(=O)[nH]c1=O	PLK1 PBD inh 24µM, 12-LOX inh inconclusive, G9a block inconclusive
Cn1c(=S)c2[nH]c(SCCC(C)(C)C)nc2n(C)c1=O	JMJD2A Tudor 22µM (no result: BAZ2B block, G9a block)
CCn1c2ccc(C)cc2c2nnc(SCCN3CCOCC3)nc21	G9a block 45µM
O=C(NC1CCc2ccccc21)c1cc(COc2ccc(F)cc2Cl)on1 (configuration not stated)	none (no result: G9a block)
CN(C)CCCN1C(=O)C(=O)/C(=C(/O)c2ccccc2)C1c1ccccn1 (configuration not stated)	none (no result: HP1b chromo inh, PLK1 PBD inh, 12-LOX inh, JMJD2A Tudor)
COc1cc(-c2nc3ccc4ccccc4c3c3c2CCC3)cc(OC)c1O	BAZ2B block inconclusive, HP1b chromo inh inconclusive, JMJD2A Tudor inconclusive, G9a block 79µM
Cc1cc(C)c(OCC(=O)N(Cc2ccc(N(C)C)cc2)C2CCS(=O)(=O)C2)c(C)c1 (configuration not stated)	BAZ2B block inconclusive, JMJD2A Tudor inconclusive (no result: G9a block)
Cc1ccc2nc(C(=O)N3CCCC3c3cc(C(C)C)on3)cn2c1 (configuration not stated)	none (no result: BAZ2B block, HP1b chromo inh, PLK1 PBD inh, JMJD2A Tudor, G9a block)
COc1ccc(-c2nc(CS(=O)CC(=O)NC3CCCC(C)C3C)c(C)o2)cc1OC (configuration not stated)	G9a block 56.2µM
COc1ccc(OC)c(S(=O)(=O)Nc2ccccc2C(=O)O)c1	G9a block inconclusive
CN1CCN(C(=O)C2=C[C@@H](C3CCCCC3)C[C@@H](OCc3ccc(CO)cc3)O2)CC1	none
